In PubChem BioAssay (Tox21):
Inconclusive results are not listed. Activity calls are given as the source filed them. Unless noted, calls follow the shape of the dose curve; as a rule, active = well fitted curve in the direction sought with a large enough effect in the repeat runs; inconclusive = weak or mixed curves; inactive = no such curve, though single readings can be large; an effect the other way counts as inactive or inconclusive.

How the values were obtained:
[1] = qHTS assay for small molecules that induce genotoxicity in human embryonic kidney cells expressing luciferase-tagged ATAD5 (AID 651632); also: % is scaled to controls: 0 for no effect and ±100 for the full control effect; nearly all actives have a fitted effect of over 15% in size
Outline: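 Increased luciferase signal from ATAD5-tagged reporter cells indicates DNA-damage-driven ATAD5 induction. HEK293T cells are treated for 16 hr at 37C before detection with Amplite.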

[2] = qHTS assay for small molecule agonists of the p53 signaling pathway - cell viability (AID 651633; calls by dose curve; also: nearly all actives have a fitted effect of over 30% in size; also: potency is read from the fitted curve at half-maximal effect)
Outline: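 p53RE-bla cells were treated with compound for 16 hours at 37 C. Cytotoxicity was then measured as CellTiter-Glo luminescence after 30 min at room temperature.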

[3] = qHTS assay for small molecules that induce genotoxicity in human embryonic kidney cells expressing luciferase-tagged ATAD5 - cell viability (AID 651634; calls by dose curve; also: % is scaled to controls: 0 for no effect and ±100 for the full control effect; nearly all actives have a fitted effect of over 25% in size)
Outline: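 Cytotoxicity counterscreen in HEK293T cells bearing an ATAD5-luciferase reporter: live-cell protease activity measured by CellTiter-Fluor fluorescence after 15.5 hr compound exposure.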

[4] = qHTS assay for small molecule disruptors of the mitochondrial membrane potential - cell viability (AID 720634; calls by dose curve;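 also: human HepG2 liver cancer cells; % is scaled to controls: 0 for no effect and ±100 for the full control effect; nearly all actives have a fitted effect of over 20% in size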)
Outline: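 After overnight attachment at 37 C, HepG2 cells received compound or DMSO vehicle for 1 hr. Viability is then taken from ATP-driven luminescence following a 30 min room-temperature CellTiter-Glo step.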

[5] = qHTS assay for small molecule disruptors of the mitochondrial membrane potential (AID 720635); also: potency is read from the fitted curve at half-maximal effect
Outline: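 HepG2 cells exposed to compound 1 hr at 37C, then Mito-MPS dye 30 min. Ratio read of aggregate (540/590 nm) versus monomer (490/535 nm) fluorescence.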

[6] = qHTS assay to test for compound auto fluorescence at 590 nm (red) in HepG2 cells (AID 720674); also: % is scaled to controls: 0 for no effect and ±100 for the full control effect
Outline: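 Fluorescence at 590 nm emission following 540 nm excitation was recorded from HepG2 wells one hour after compound transfer, with DMSO-only wells as vehicle and Rose Bengal sodium equivalency as the scale.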

[7] = qHTS assay to test for compound auto fluorescence at 535 nm (green) in HepG2 cells (AID 720675); also: % is scaled to controls: 0 for no effect and ±100 for the full control effect
[8] = qHTS assay to test for compound auto fluorescence at 590 nm (red) in HEK293 cells (AID 720679); also: % is scaled to controls: 0 for no effect and ±100 for the full control effect
Outline: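 Red autofluorescence, HEK293 cells: 2,000 cells/well; attach 4-5 hr 37C; add 23 nL cpd or DMSO; incubate o/n 37C 5% CO2; read Ex540/Em590; Rose Bengal sodium reference.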

[9] = qHTS assay to test for compound auto fluorescence at 535 nm (green) in HEK293 cells (AID 720680); also: % is scaled to controls: 0 for no effect and ±100 for the full control effect
[10] = qHTS assay to test for compound auto fluorescence at 460 nm (blue) in HEK293 cell free culture (AID 720681); also: % is scaled to controls: 0 for no effect and ±100 for the full control effect
Outline: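 Compounds were added to cell-free DMEM with 10% FBS and fluorescence read directly. The blue channel used 405 nm excitation and 460 nm emission, with triamterene as the reference fluorophore.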

[11] = qHTS assay to test for compound auto fluorescence at 590 nm (red) in HEK293 cell free culture (AID 720683); also: % is scaled to controls: 0 for no effect and ±100 for the full control effect
Outline: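 Cell-free wells of DMEM with 10% FBS received compound, and intrinsic fluorescence was read at excitation/emission 540/590 nm. Values expressed as equivalence to Rose Bengal sodium.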

[12] = qHTS assay to test for compound auto fluorescence at 590 nm (red) in HepG2 cell free culture (AID 720684); also: % is scaled to controls: 0 for no effect and ±100 for the full control effect
Outline: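 Compound was pinned into wells holding MEM with 10% FBS and no cells, and red fluorescence was read at Ex/Em 540/590 nm. Signal is expressed as auto fluorescence equivalency relative to Rose Bengal sodium.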

[13] = qHTS assay to test for compound auto fluorescence at 460 nm (blue) in HepG2 cell free culture (AID 720685); also: % is scaled to controls: 0 for no effect and ±100 for the full control effect
Outline: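 Compound (23 nL) or DMSO pinned into cell-free MEM with 10% FBS; blue fluorescence read at 405/460 nm excitation/emission, expressed as auto-fluorescence equivalency to triamterene.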

[14] = qHTS assay to test for compound auto fluorescence at 535 nm (green) in HepG2 cell free culture (AID 720686); also: % is scaled to controls: 0 for no effect and ±100 for the full control effect
[15] = qHTS assay to test for compound auto fluorescence at 460 nm (blue) in HepG2 cells (AID 720687); also: % is scaled to controls: 0 for no effect and ±100 for the full control effect
Outline: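 HepG2 cells in MEM with 10% FBS, attached overnight at 37 C, were exposed to compound or DMSO for 1 hr at 37 C, 5% CO2. Blue fluorescence was read at 405/460 nm, with triamterene as reference fluorophore.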

[16] = biological target: Glucocorticoid receptor (Homo sapiens) (UniProt P04150); experiment: qHTS assay to identify small molecule agonists of the glucocorticoid receptor (GR) signaling pathway (AID 720691; active = well fitted activation curve with a large enough effect in the signal ratio in the repeat runs, not every such curve was filed as active; the % refers to the signal ratio; also: % is scaled to controls: 0 for no effect and ±100 for the full control effect); settings: GR-bla HeLa, beta-lactamase reporter ratio, 18 h; activation: at 62.4 µM (top of the series) unless noted
Outline: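 Agonist mode in a HeLa line carrying a GRE-controlled beta-lactamase reporter. Compounds act for 18 h at 37 C before a 2 h room-temperature FRET substrate step and fluorescence reading.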

[17] = biological target: Glucocorticoid receptor (Homo sapiens) (UniProt P04150); experiment: qHTS assay to identify small molecule antagonists of the glucocorticoid receptor (GR) signaling pathway (AID 720692; active = well fitted inhibition curve with a large enough effect in the signal ratio in the repeat runs, not every such curve was filed as active; the % refers to the signal ratio; also: potency is read from the fitted curve at half-maximal effect)
Outline: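 Cells plated, rested 4 h at 37 C/5% CO2; compounds in DMSO pin-transferred; dexamethasone added to 5 nM final; 18 h at 37 C; B/G FRET substrate added, 2 h room temperature; fluorescence measured.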

[18] = qHTS assay for small molecule agonists of the p53 signaling pathway (AID 651631; calls by dose curve; also: potency is read from the fitted curve at half-maximal effect; nearly all actives have a fitted effect of over 15% in size)
Outline: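 Agonist mode screen using a stably integrated beta-lactamase gene under p53 response elements in HCT-116 cells. Compound exposure lasts 16 h at 37 °C; fluorescence intensity is measured following 2 h FRET substrate loading.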

[19] = qHTS assay to test for compound auto fluorescence at 460 nm (blue) in HEK293 cells (AID 720678); also: % is scaled to controls: 0 for no effect and ±100 for the full control effect
Outline: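 Intrinsic compound fluorescence is recorded in live HEK293 cultures after overnight incubation at 37C, 5% CO2, using excitation 405 nm and emission 460 nm. Values are referenced to triamterene.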

[20] = qHTS assay to test for compound auto fluorescence at 535 nm (green) in HEK293 cell free culture (AID 720682); also: % is scaled to controls: 0 for no effect and ±100 for the full control effect
Outline: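 No cells present: wells hold DMEM supplemented with 10% FBS, into which compound or vehicle is pinned. Green emission is then recorded (485 nm excitation, 535 nm emission) and scaled to fluorescein.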

Sequence of Glucocorticoid receptor (Homo sapiens) (P04150 whole entry, looked up): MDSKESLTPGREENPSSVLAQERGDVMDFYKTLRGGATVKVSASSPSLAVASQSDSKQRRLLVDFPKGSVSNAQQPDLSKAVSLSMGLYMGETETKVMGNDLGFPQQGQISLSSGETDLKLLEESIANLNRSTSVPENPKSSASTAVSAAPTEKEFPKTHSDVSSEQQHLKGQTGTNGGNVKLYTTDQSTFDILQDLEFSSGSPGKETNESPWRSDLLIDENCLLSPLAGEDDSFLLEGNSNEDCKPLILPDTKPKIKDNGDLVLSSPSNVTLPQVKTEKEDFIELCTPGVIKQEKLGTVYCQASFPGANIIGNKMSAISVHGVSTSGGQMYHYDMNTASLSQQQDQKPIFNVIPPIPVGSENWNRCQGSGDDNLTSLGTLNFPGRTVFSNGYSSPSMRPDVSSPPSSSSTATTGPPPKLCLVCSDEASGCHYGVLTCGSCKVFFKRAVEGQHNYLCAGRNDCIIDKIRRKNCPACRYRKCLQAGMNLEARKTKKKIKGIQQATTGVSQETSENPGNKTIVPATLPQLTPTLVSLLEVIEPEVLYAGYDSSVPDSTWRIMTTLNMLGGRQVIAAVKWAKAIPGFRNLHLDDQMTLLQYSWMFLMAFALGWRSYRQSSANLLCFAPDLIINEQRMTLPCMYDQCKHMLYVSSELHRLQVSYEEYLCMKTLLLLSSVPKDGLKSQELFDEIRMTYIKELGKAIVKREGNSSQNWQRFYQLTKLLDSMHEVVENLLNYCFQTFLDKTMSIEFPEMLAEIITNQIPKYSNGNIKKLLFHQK

CC(CSC(=O)c1ccccc1)C(=O)N1C[C@@H](Sc2ccccc2)C[C@H]1C(=O)O (stereo partly drawn)
inactive: Potency [1] | Potency [2] | Potency [3] | Potency [4] | Potency [5] | Potency [6] | Potency [7] | Potency [8] | outcome [9] | outcome [10] | Potency [11] | Potency [12] | outcome [13] | Potency [14] | outcome [15] | Potency [16] | Potency [17]

C=CC(=O)OCCOc1ccccc1
inactive: Potency [4] | Potency [6] | Potency [7] | Potency [8] | outcome [9] | outcome [10] | Potency [11] | Potency [12] | outcome [13] | Potency [14] | outcome [15] | Potency [16]
active: Potency [18] 68.5 µM | Potency [17] 21.9 µM

C1CCCNCCC1
inactive: Potency [1] | Potency [2] | Potency [3] | Potency [4] | Potency [5] | Potency [6] | Potency [7] | outcome [19] | Potency [8] | outcome [9] | outcome [10] | outcome [20] | Potency [11] | Potency [12] | Potency [14] | outcome [15]

COc1cc2nc(N(C)CCCNC(=O)C3CCCO3)nc(N)c2cc1OC (stereo not drawn)
inactive: Potency [1] | Potency [2] | Potency [3] | Potency [4] | Potency [5] | fluorescence, relative to Rose Bengal [6] -0.119% [at 18.6 µM] | fluorescence, % of fluorescein control [7] -0.0701% [at 18.6 µM] | fluorescence, % of triamterene [19] -0.108% [at 18.6 µM] | fluorescence, % of fluorescent control [8] -0.585% [at 18.6 µM] | fluorescence, % of fluorescein [9] -0.0302% [at 18.6 µM] | fluorescence, % of fluorescent control [10] -0.0154% [at 18.6 µM] | activity change [20] -0.131% [at 18.6 µM] | fluorescence, % of fluorescent control [11] -0.206% [at 18.6 µM] | fluorescence, % of Rose Bengal [12] -0.324% [at 18.6 µM] | fluorescence, % of fluorescent control [13] -0.0022% [at 18.6 µM] | fluorescence, % of fluorescent control [15] 0.136% [at 18.6 µM] | Potency [17]

CCCCCCc1ccc(-c2ccc(C#N)cc2)cc1
inactive: Potency [1] | Potency [2] | Potency [4] | Potency [6] | Potency [7] | outcome [19] | Potency [8] | outcome [9] | outcome [10] | outcome [20] | Potency [11] | Potency [12] | outcome [13] | Potency [14] | outcome [15] | Potency [16]
active: Potency [5] 26.8 µM

CCC(C)(C)CC
inactive: Potency [1] | Potency [2] | Potency [3] | Potency [4] | Potency [6] | Potency [7] | outcome [19] | Potency [8] | outcome [9] | outcome [10] | outcome [20] | Potency [12] | outcome [13] | Potency [14] | outcome [15] | Potency [16] | Potency [17]

NCCCN1CCOCC1
inactive: Potency [1] | Potency [2] | Potency [3] | Potency [4] | Potency [6] | outcome [19] | Potency [8] | outcome [9] | outcome [10] | outcome [20] | Potency [11] | Potency [14] | Potency [16] | Potency [17]

CC(C)=CCC/C(C)=C/CC/C(C)=C/CO
inactive: Potency [1] | Potency [4] | Potency [6] | Potency [7] | outcome [19] | Potency [8] | outcome [9] | outcome [10] | outcome [20] | Potency [11] | outcome [13] | Potency [14] | outcome [15]
active: Potency [2] 68.6 µM

CCN(CC)CCOC(=O)C(Cc1cccc2ccccc12)CC1CCCO1 (stereo not drawn)
inactive: Potency [1] | Potency [2] | Potency [3] | Potency [4] | fluorescence, % of triamterene [19] 0.0425% [at 18.6 µM] | fluorescence, % of fluorescent control [8] 0.195% [at 18.6 µM] | fluorescence, % of fluorescein [9] 0.0124% [at 18.6 µM] | fluorescence, % of fluorescent control [10] 0.0375% [at 18.6 µM] | fluorescence, % of fluorescent control [11] 0.0006% [at 18.6 µM] | fluorescence, % of fluorescent control [13] -0.0194% [at 18.6 µM] | fluorescence, % of fluorescein control [14] 0.0151% [at 18.6 µM] | fluorescence, % of fluorescent control [15] -0.147% [at 18.6 µM]

OC(C#CCN1CCCC1)(c1ccccc1)c1ccccc1
inactive: Potency [1] | Potency [2] | Potency [3] | Potency [4] | Potency [6] | Potency [7] | outcome [19] | Potency [8] | outcome [9] | outcome [10] | Potency [11] | Potency [12] | outcome [13] | outcome [15] | Potency [16]
